Our source for the AbsAC35 values is ChEMBL document CHEMBL1201862, “PubChem BioAssay data set” (2004).

In all, about 1,500 compounds went through this assay and about 140 (9.3%) were called active. The rule behind the calls is not given here. Shown is part of a subset that was picked to be rich in actives.

The nature of the assay: AlphaScreen signal interference with preloaded methylated product, dose response, artefact control for NSD2 inhibitor project, biochemical, cherry-picked samples (AID 1053174).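 Note: actives lower the AlphaScreen signal from the preloaded product and count as artifacts.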
Consider `CCCCCCCSc1cc(OC)c(CCNC)cc1OC`, for which the AbsAC35 is 14.6 µM (active).

In the case of `OCC[n+]1c2ccccc2nc2ccc(N3CCOCC3)cc21`, the AbsAC35 was 15.8 µM (active).

As for `CC[n+]1c(-c2ccccc2)c2cc(N)ccc2c2ccc(N)cc21`, the AbsAC35 was 21.9 µM (active).

On to `CN(C)c1ccc(CN2CC=C(c3ccc(F)cc3)CC2)cc1`, for which the AbsAC35 was 15.5 µM (active).

As to `CN(c1ccc(O)cc1)c1ccc([N+](=O)[O-])c2nonc12`, the AbsAC35 is 15.7 µM (active).

Regarding `CCN(CC)c1ccc(CN2CC=C(c3ccc(F)cc3)CC2)cc1`, the AbsAC35 is 15.3 µM (active).

For `CN(C)c1ccc(/C=C/c2cc[n+](C)c3ccccc23)cc1`, the AbsAC35 was 10.6 µM (active).

With `N/C(=N\N=C/c1ccc(-c2ccc(O)c(C(=O)O)c2)o1)N[N+](=O)[O-]`, the AbsAC35 was 19.7 µM (active).

Turning to `CCCCN1C(=O)/C(=C/C=C/c2ccco2)C(=O)NC1=S`, the AbsAC35 was 10.6 µM (active).
